The whole screen tested about 2,300 compounds, of which about 330 (14%) showed activity. The list is a sample of the results. Values without a mark were called inactive.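 Rule for the calls: active = median modified Z-score above 1.96; inactive = 1.96 or below.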
Test system: HepG2 Srxn1-GFP reporter cells (+30 nM CDDO-Me)
Experiment: Srxn1-GFP intensity median modified Z-score relative to plate median; higher = stronger NRF2 / oxidative stress reporter activation, active = hit call of the paper
Details: 10 µM; exposure time: 24h
In short: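 Per-cell cytoplasmic GFP was measured on confocal images of formaldehyde-fixed, Hoechst-stained HepG2 Srxn1-GFP BAC reporter cells, excluding images with fewer than 100 cells. Before this, the cells (20,000 per well, 96-well plates) were co-exposed for 24 h to compound at 10 μM and an NRF2 activator at 30 nM with ≤0.1% DMSO, in three replicate plates. Each value is the median over replicates of the per-plate modified Z-score of GFP intensity. That score was scaled with 1.4826 × median absolute deviation.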

SMILES | Srxn1-GFP intensity median modified Z-score
CCC(C)C(=O)O[C@@H]1C[C@@]2(C)[C@H](c3ccoc3)OC(=O)CC23OC2(C)OC34[C@H](OC(=O)C(C)C)[C@@]3(O)[C@@H](OC(=O)C5(C)OC5C)[C@@]5(C)C[C@]3(O)[C@@](C)([C@H]5CC(=O)OC)C14O2 (stereo not given in full) [euspeclibcmpd1627] | 0.307
COc1c2c(cc3c1OCO3)CC[N+](C)=C2 [euspeclibcmpd2418] | 0.209
CNCC(=O)c1ccc(O)c(O)c1 [euspeclibcmpd922] | -1.16
CCC1(CC)C(=O)NC(=O)NC1=O [euspeclibcmpd2126] | 0.302
COc1ccc2c3c([nH]c2c1)C(C)=NCC3 [euspeclibcmpd2276] | 66 (active)
CC1=NCCc2c1[nH]c1cc(O)ccc21 [euspeclibcmpd2357] | 7.71 (active)
Cl[C@H]1[C@H](Cl)[C@@H](Cl)[C@@H](Cl)[C@H](Cl)[C@H]1Cl [euspeclibcmpd969] | 0.0503
CC1C(=O)O[C@@H]2O[C@]3(C)CC[C@H]4[C@H](C)CC[C@@H]1[C@@]24OO3 (stereo not given in full) [euspeclibcmpd1110] | 0.987
CC(=O)O[C@@H]1C2CC[C@@H]3C1(C[C@@H](O)[C@@]1(O)[C@@H](C[C@H](O)C1(C)C)[C@]3(C)O)C[C@@]2(C)O (stereo not given in full) [euspeclibcmpd2325] | -0.506
CC(C)(C#N)O[C@@H]1O[C@H](CO)[C@@H](O)[C@H](O)[C@H]1O [euspeclibcmpd1356] | 0.0487
CC1C[C@H](C)C[C@H]([C@H](O)CC2CC(=O)NC(=O)C2)C1=O (stereo not given in full) [euspeclibcmpd437] | -0.201
C=C[C@H]1C[N@]2CC[C@H]1C[C@@H]2[C@H](O)c1ccnc2ccccc12 [euspeclibcmpd2140] | 0.321
Cc1nc(=N)c(CNC(=O)N(CCCl)N=O)c[nH]1 [euspeclibcmpd1167] | -0.0324
N=C(N)NN [euspeclibcmpd930] | -0.0849
CC[C@H]1CN2CCc3cc(OC)c(OC)cc3C2C[C@@H]1CC1NCCc2cc(OC)c(OC)cc21 (stereo not given in full) [euspeclibcmpd109] | -1.21
CCC(CO)NC(=O)C1=CC2c3cccc4[nH]cc(c34)CC2N(C)C1 (stereo not given) [euspeclibcmpd1928] | -0.0083
CC(CO)NC(=O)C1=CC2c3cccc4[nH]cc(c34)CC2N(C)C1 (stereo not given) [euspeclibcmpd113] | 0.556
CC[C@@H](CO)NC(=O)C1=CC2c3cccc4c3c(cn4C)C[C@H]2N(C)C1 (stereo not given in full) [euspeclibcmpd522] | -0.363
CN1CC(C(=O)N[C@]2(C)O[C@@]3(O)C4CCCN4C(=O)C(Cc4ccccc4)N3C2=O)=CC2c3cccc4[nH]cc(c34)CC21 (stereo not given in full) [euspeclibcmpd823] | 113 (active)
CN1CC(C(=O)N[C@]2(C)O[C@@]3(O)[C@@H]4CCCN4C(=O)C(Cc4ccccc4)N3C2=O)C[C@@H]2c3cccc4[nH]cc(c34)C[C@H]21 (stereo not given in full) [euspeclibcmpd97] | -0.0377
CC(C)CC1C(=O)N2CCC[C@H]2[C@@]2(O)O[C@](NC(=O)C3=CC4c5cccc6[nH]c(Br)c(c56)CC4N(C)C3)(C(C)C)C(=O)N12 (stereo not given in full) [euspeclibcmpd39] | 23.2 (active)
CC(NC(C)(C)C)C(=O)c1cccc(Cl)c1 (stereo not given) [euspeclibcmpd657] | -0.376
CC(=O)Oc1ccc(/C=C/c2cc(OC(C)=O)cc(OC(C)=O)c2)cc1 [euspeclibcmpd1618] | 1.59

SMILES | Srxn1-GFP intensity median modified Z-score
CC(=O)NC1CCSC1=O (stereo not given) [euspeclibcmpd1125] | 0.231
CCOP(=S)(OCC)Oc1cc(C)nc(C(C)C)n1 [euspeclibcmpd706] | -0.234
C=CCc1cc(OC)c2c(c1OC)OCO2 [euspeclibcmpd1480] | -0.404
N=c1cc[nH]cc1 [euspeclibcmpd895] | -0.471
Cc1cc(C(C#N)c2ccc(Cl)cc2)c(Cl)cc1NC(=O)c1cc(I)cc(I)c1O (stereo not given) [euspeclibcmpd694] | 9.76 (active)
CN(C)C1C(=O)C(C(N)=O)C(=O)[C@@]2(O)C(=O)C3C(=O)c4c(O)cccc4[C@@](C)(O)[C@H]3[C@H](O)[C@@H]12 (stereo not given in full) [euspeclibcmpd225] | -0.444
CC(=O)O[C@@H]1CC[C@]2(C)C3CC[C@]4(C)C(=O)CCC4C3CC[C@H]2C1 (stereo not given in full) [euspeclibcmpd1810] | 0.269
Cc1nc(=O)c(C[n+]2csc(CCO)c2C)c[nH]1 [euspeclibcmpd1800] | 0.155
CCCCCC1C(=O)O[C@H](C)C(NC(=O)c2cccc(NC=O)c2O)C(=O)O[C@@H](C)[C@@H]1OC(=O)CC(C)C (stereo not given in full) [euspeclibcmpd1446] | 39.4 (active)
C[C@]12C=CC(=O)CC1=CCC1C2CC[C@]2(C)C(=O)CCC12 (stereo not given in full) [euspeclibcmpd1581] | -0.0301
N#CC(=Cc1ccc(O)cc1)C(=O)O [euspeclibcmpd1768] | -0.146
CC[C@H](c1cccc(O)c1)[C@@H](C)CN(C)C [euspeclibcmpd2238] | -0.41
O=C1C(Cl)=C(Cl)C(=O)C(Cl)=C1Cl [euspeclibcmpd1739] | 25.8 (active)
C=CCN=C=S [euspeclibcmpd920] | 0.0414
Cc1ccc(/N=C/N(C)/C=N/c2ccc(C)cc2C)c(C)c1 [euspeclibcmpd739] | 0.115
CC1=C2CCC3C(CC[C@]4(C)C(=O)CCC34)[C@@]2(C)CCC1=O (stereo not given in full) [euspeclibcmpd1163] | -0.15
CN[C@@H]1[C@@H](O)C(OC2[C@@H](N)C[C@@H](N)[C@H](O[C@H]3O[C@H](C(C)O)[C@@H](O)[C@H](O)[C@H]3N)[C@H]2O)OC[C@]1(C)O (stereo not given in full) [euspeclibcmpd1437] | -0.354
COc1cc([C@@H]2c3cc4c(cc3[C@H](OC(C)=O)[C@H]3COC(=O)C23)OCO4)cc(OC)c1OC (stereo not given in full) [euspeclibcmpd2106] | 13.1 (active)
COc1ccc2c(c1OC)C(=O)O[C@@H]2[C@H]1c2cc3c(cc2CCN1C)OCO3 [euspeclibcmpd2270] | 0.619
COc1cc([C@@H]2c3cc4c(cc3[C@H](O)[C@H]3COC(=O)C23)OCO4)cc(OC)c1OC (stereo not given in full) [euspeclibcmpd2060] | 27.1 (active)
CN1CCc2cc3c(cc2C1O)OCO3 (stereo not given) [euspeclibcmpd1021] | 0.455
COc1cc([C@@H]2c3cc4c(cc3[C@H](O)[C@H]3COC(=O)C23)OCO4)cc(OC)c1OC (stereo not given in full) [euspeclibcmpd2203] | 11.5 (active)

From the supplement of paper PMC10498489
